Compound activity from PubChem.
Rce1 inh – yeast Rce1p protease inhibitors, primary screen, biochemical, fluorescence, cell-free homogeneous; calls only; AID 2563, 2010; yeast membranes, quenched prenylated peptide cleavage fluorescence; 290,000 tested, 0.27% active;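 active means fall in fluorescence gain of 50% or more versus controls, with final raw signal at or below 3038400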;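 further: plate controls were neutral control wells for no effect and wells lacking membranes for full effect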
Target sequence (Q03530 whole entry, looked up): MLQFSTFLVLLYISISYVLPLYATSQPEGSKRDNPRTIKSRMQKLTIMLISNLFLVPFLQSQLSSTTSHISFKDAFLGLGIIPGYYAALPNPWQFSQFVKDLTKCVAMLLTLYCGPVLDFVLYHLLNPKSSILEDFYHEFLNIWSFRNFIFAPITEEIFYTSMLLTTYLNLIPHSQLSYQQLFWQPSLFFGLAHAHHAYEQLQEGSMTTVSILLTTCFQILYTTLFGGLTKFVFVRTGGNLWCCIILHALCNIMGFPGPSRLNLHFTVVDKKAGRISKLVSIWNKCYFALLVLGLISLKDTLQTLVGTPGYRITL
GC-B act – human GC-B receptor activators, primary screen, HEK293 GC-B cells, cGMP TR-FRET, EC30 CNP; 370,000 tested, 0.11% active; activation, % at 10 µM; AID 1920062, 2024; 0% at EC30 CNP, 100% saturating CNP;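 active means activation at 10 µM reaching about 35% in either raw or pattern-adjusted values, limit read from the data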
V-ATPase pHluor – regulators of yeast V-ATPase proton pumping, primary screen, pHLuorin cytosolic pH fluorescence; S. cerevisiae; response, % at 10 µM; 350,000 tested, 0.37% active; AID 504577, 2011; in the data active means response mostly above about 7.3%, no sharp cut-off; inactive means mostly below about 5.4%; further: actives read high
Efflux pump mplx – inhibitors of Candida efflux pumps in yeast, primary screen, S. cerevisiae, Nile Red, multiplex; inhibition, % at 10 µM; 330,000 tested, 0.44% active; S. cerevisiae Candida pump triplex;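 active means plate passing quality check with inhibition over a set limit, or well fluorescence over plate mean plus 4 SD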;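 further: Nile Red retained in pooled yeast measured as flow cytometry median fluorescence; 0% = buffer negative control and 100% = Enniatin B positive control; higher means more Nile Red kept so more efflux inhibition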
NSD2 HMT inh – NSD2 histone methyltransferase inhibitors, primary screen, biochemical, AlphaScreen, single concentration, set 2 | Histone-lysine N-methyltransferase NSD2 (Homo sapiens), O96028 | NSD2 peptide methylation, 120 min | inhibition, % at 12.5 µM | 310,000 tested, 0.54% active | AID 743445, 2014; in the data active means inhibition above about 50%
NPR1 activator – GC-A stimulated cGMP production enhancers – HEK293 GC-A cells, cGMP TR-FRET, EC30 ANP, primary screen | 370,000 tested, 0.14% active | Atrial natriuretic peptide receptor 1 (Homo sapiens), P16066 | 0% at EC30 ANP, 100% saturating ANP | activation, % at 10 µM | AID 1671463, 2021; in the data active means activation above about 40%
Alpha artifact – AlphaScreen signal interference with preloaded methylated product, dose response, artefact control for NSD2 inhibitor project, biochemical, cherry-picked samples; AlphaScreen artifact counterscreen, preloaded methylated H4 peptide; shares compounds with NSD2 HMT inh; 1,500 tested, 9.4% active; AC35, µM (series often up to 10 µM), inactives show at the highest dose activity change, negative = signal loss; call rule not given here
Starred values were filed as active, the others as inactive. An excerpt weighted towards active compounds, which were near 1.6% of everything screened.

Results for C[C@@H]1/C=C/CC(=O)N[C@H](c2ccc3ccccc3c2)[C@H](C)/C=C/CC(=O)N[C@@H]1c1ccc2ccccc2c1 ?
GC-B act: -5; NPR1 activator: -2

What do the screens show for `Cc1cc(-c2n[nH]c(=S)n2N=Cc2cccc(OCc3ccccc3)c2)n[nH]1`?
GC-B act: -20; NSD2 HMT inh: 63*; NPR1 activator: 0; Alpha artifact: -9%

How did CC1CN(c2nc3ccccc3nc2SCC(=O)N2CCN(S(=O)(=O)c3ccccc3)CC2)CC(C)O1 (stereo not given) do in these assays?
GC-B act: 7; NSD2 HMT inh: -3; NPR1 activator: 2

Results for O=C1CCCC(O)=C1N=Nc1ccc2c(c1)OCO2 ?
Rce1 inh: inactive; GC-B act: -5; V-ATPase pHluor: 0; Efflux pump mplx: 0; NSD2 HMT inh: 1; NPR1 activator: -4

Results for CCC(C)[C@@H](C(=O)OC)N(Cc1cn(Cc2ccccc2)nn1)S(=O)(=O)c1ccccc1Br (stereo not given in full) ?
GC-B act: 4; NPR1 activator: -2

What do the screens show for `COc1cc(-c2nnc(SCc3cc(=O)oc4cc(O)c(O)cc34)o2)cc(OC)c1OC`?
Rce1 inh: inactive; GC-B act: -2; V-ATPase pHluor: 6; Efflux pump mplx: 0; NSD2 HMT inh: 83*; NPR1 activator: 0; Alpha artifact: 0.99µM*

Results for Cn1c(SCCc2ccccc2)nnc1-c1ccco1 ?
GC-B act: 6; NSD2 HMT inh: -1; NPR1 activator: 7

How did COC(=O)C1CN(Cc2cn(Cc3ccc(OC)cc3)nn2)CCS(=O)(=O)N1Cc1ccc(F)cc1 (stereo not given) do in these assays?
GC-B act: -1; NPR1 activator: -3

Results for Cc1ccc(N2CN=c3s/c(=C\c4ccccn4)c(=O)n3C2)cc1 ?
Rce1 inh: inactive; GC-B act: -6; V-ATPase pHluor: -3; Efflux pump mplx: 0; NSD2 HMT inh: 59*; NPR1 activator: -2; Alpha artifact: -8%

What do the screens show for `CC(=O)c1cc(C(=O)NC2CCCc3c2cnn3-c2cc(C)cc(C)c2)[nH]n1` (stereo not given)?
Rce1 inh: inactive; GC-B act: 0; V-ATPase pHluor: 0; Efflux pump mplx: 0; NSD2 HMT inh: -1; NPR1 activator: -2

What do the screens show for `CCN1CCN(CCCNC(=O)c2ccc3c(c2)NC(=O)/C(=C\c2cccc(C)c2)S3)CC1`?
Rce1 inh: inactive; GC-B act: 9; V-ATPase pHluor: 0; Efflux pump mplx: 0; NSD2 HMT inh: 51*; NPR1 activator: 4; Alpha artifact: -5%

What do the screens show for `COc1ccc(C)cc1NCc1ccc([N+](=O)[O-])cc1`?
Rce1 inh: inactive; GC-B act: 3; V-ATPase pHluor: 2; Efflux pump mplx: 0; NSD2 HMT inh: 18; NPR1 activator: -2

How did Nc1ncc(-c2ccccc2)n1CC1CCCO1 (stereo not given) do in these assays?
Rce1 inh: inactive; GC-B act: 0; V-ATPase pHluor: 3; Efflux pump mplx: 0; NSD2 HMT inh: 123*; NPR1 activator: 3; Alpha artifact: -6%

Results for CN(C)S(=O)(=O)Nc1ccc2c(c1)Cc1ccccc1-2 ?
GC-B act: -2; V-ATPase pHluor: 0; Efflux pump mplx: 0; NSD2 HMT inh: -1; NPR1 activator: 7

How did CC(=O)Nc1ccc(S(=O)(=O)n2cnc(C)c2)cc1 do in these assays?
Rce1 inh: inactive; GC-B act: 7; V-ATPase pHluor: -2; Efflux pump mplx: 0; NSD2 HMT inh: 1; NPR1 activator: 1

How did CC(C)Sc1nnc([C@H](Cc2c[nH]c3ccccc23)NC(=O)OC(C)(C)C)o1 do in these assays?
Rce1 inh: inactive; GC-B act: -2; V-ATPase pHluor: -1; Efflux pump mplx: 0; NSD2 HMT inh: 54*; NPR1 activator: -6; Alpha artifact: -7%

What do the screens show for `CCc1[nH]c(=O)c(C#N)c2c1COC(C)(C)C2`?
Rce1 inh: inactive; GC-B act: -5; V-ATPase pHluor: 7; Efflux pump mplx: 0; NSD2 HMT inh: -3; NPR1 activator: 3

What do the screens show for `O=C(c1ccc(N2CCOCC2)c([N+](=O)[O-])c1)N1CCN(Cc2ccccc2)CC1`?
Rce1 inh: inactive; GC-B act: 0; V-ATPase pHluor: 3; Efflux pump mplx: 0; NSD2 HMT inh: 120*; NPR1 activator: 0; Alpha artifact: -3%

What do the screens show for `Cc1ccc(-c2c(NC(=O)c3ccccc3)nc3ncccn23)cc1`?
GC-B act: -1; NPR1 activator: 0

Results for O=C(Cc1ccccc1)NC1CCCCN(Cc2ccc(Cl)cc2)C1=O (stereo not given) ?
GC-B act: 0; NPR1 activator: 0

What do the screens show for `Cc1cc(=O)n(Cc2ccccc2)c(O)c1C#N`?
Rce1 inh: inactive; GC-B act: 6; V-ATPase pHluor: -3; Efflux pump mplx: 0; NSD2 HMT inh: 53*; NPR1 activator: 3; Alpha artifact: -7%

Results for Cc1cnc(C2OCCO2)c2cccc(N)c12 ?
GC-B act: -2; V-ATPase pHluor: 3; NSD2 HMT inh: 156*; NPR1 activator: -1; Alpha artifact: 0%

How did Cc1ccc(C(=O)Nc2ccc(Cl)cc2C(F)(F)F)c(Cl)c1 do in these assays?
Rce1 inh: inactive; GC-B act: -3; V-ATPase pHluor: -1; Efflux pump mplx: 0; NSD2 HMT inh: 188*; NPR1 activator: -1; Alpha artifact: 1%

Results for Cc1ccccc1N(C(=O)c1snc(C(N)=O)c1N)C(C)C(=O)NC1CCCCC1 (stereo not given) ?
Rce1 inh: inactive; GC-B act: 1; V-ATPase pHluor: -4; Efflux pump mplx: 0; NSD2 HMT inh: 78*; NPR1 activator: 0; Alpha artifact: 2%

How did Cc1nnc(N/N=C/c2ccccc2O)n1N do in these assays?
Rce1 inh: inactive; GC-B act: 0; V-ATPase pHluor: 4; Efflux pump mplx: 0; NSD2 HMT inh: 101*; NPR1 activator: 1; Alpha artifact: -5%

How did NS(=O)(=O)c1ccc(CNC(=O)CCCSc2ccccc2)cc1 do in these assays?
GC-B act: 0; V-ATPase pHluor: -1; Efflux pump mplx: 0; NSD2 HMT inh: 82*; NPR1 activator: 1; Alpha artifact: -7%
